# According to PubChem BioAssay (NCATS):
# Results filed as inconclusive are left out. Activity calls are given as the source filed them. Calls follow the shape of the dose curve; as a rule, active = well fitted inhibition curve with a large enough effect; inconclusive = small, poorly fitted or top-dose-only effect; inactive = flat fitted curve, though single readings scatter.
# Target: Calcium and integrin-binding protein 1 (Homo sapiens) (UniProt Q99828)
# Experiment: Primary qHTS for Identification of Calcium Integrin Binding Protein 1 (CIB1) Competitor (AID 1508620); also: top concentration of the series differs between compounds
# Conditions: CIB1-GST / FITC-alphaIIb peptide fluorescence polarization; series mostly up to 57.7 µM; activity change, negative = inhibition: at the top concentration
# In short: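 Fluorescence polarization competition: GST-tagged CIB1 (1 uM final) preincubated with compound 15 min at room temperature, then FITC-labelled alphaIIb peptide (100 nM final) added. After 15 min at room temperature, polarization read at Ex 480/Em 540.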
# % is scaled to controls: 0 for no effect and ±100 for the full control effect.
# Chain of Calcium and integrin-binding protein 1 (Homo sapiens) (Q99828 whole entry, looked up): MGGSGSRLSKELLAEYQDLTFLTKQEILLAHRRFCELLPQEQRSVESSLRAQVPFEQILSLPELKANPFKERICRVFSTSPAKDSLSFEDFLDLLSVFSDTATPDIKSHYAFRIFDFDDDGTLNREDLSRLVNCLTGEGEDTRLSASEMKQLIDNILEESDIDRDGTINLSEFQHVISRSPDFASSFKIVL
Structure (SMILES),Potency,"activity change, negative = inhibition"
CC1(C)CC(=O)c2c(C(F)(F)F)nn(-c3ccc(C(N)=O)c(NC4CCC(O)CC4)c3)c2C1 (stereo not drawn),inactive,
O=C1NC(=O)C(c2cnc3ccccn23)=C1c1cn2c3c(cccc13)CN(C(=O)N1CCOCC1)CC2,,-4.01% [at 114 µM] (inactive)
Nc1ncnc2c1c(-c1cccc(OCc3ccccc3)c1)cn2C1CC(CN2CCC2)C1 (stereo not drawn),inactive,
CCN(CC)CCCCNc1nc2cc(Cl)c(Cl)cc2nc1-c1ccc(-c2cccs2)s1,,-0.333% (inactive)
CCC(=O)OCC(=O)[C@@]1(OC(=O)CC)[C@@H](C)C[C@@H]2[C@H]3CCC4=CC(=O)C=C[C@]4(C)[C@@]3(F)[C@@H](O)C[C@@]21C,,-3.11% (inactive)
CCCCCOC(=O)Nc1nc(=O)n([C@@H]2O[C@H](C)[C@@H](O)C2O)cc1F (stereo partly drawn),,2.47% (inactive)
C=CC[N+]1([C@H]2C[C@H]3[C@@H]4CC[C@H]5C[C@H](O)[C@@H](N6CCOCC6)C[C@]5(C)[C@@H]4CC[C@]3(C)[C@H]2OC(C)=O)CCCC1,,-0.125% (inactive)
CCOC(=O)N1CCN([N+]([O-])=NOc2cc(ON=[N+]([O-])N3CCN(C(=O)OCC)CC3)c([N+](=O)[O-])cc2[N+](=O)[O-])CC1,,-18.2% (inactive)
CC(C)(C)c1[nH]cnc1C=c1[nH]c(=O)c(=Cc2ccccc2)[nH]c1=O,,5.68% [at 114 µM] (inactive)
NC(N)=Nc1nc(CSCCC(N)=NS(N)(=O)=O)cs1,,-3.05% (inactive)
Cc1ccc(NC(=O)c2cccc(N(C)C)c2)cc1NC(=O)c1ccc(O)cc1,,1.82% (inactive)
COc1cc2c(cc1Cc1cccc(Cl)c1F)c(=O)c(C(=O)O)cn2[C@H](CO)C(C)C,,-7.04% (inactive)
CON(C)C(=O)N1N=C(c2cc(F)ccc2F)S[C@]1(CCCN)c1ccccc1,,2.27% (inactive)
